Bioassay records: PubChem, Johns Hopkins Ion Channel Center
CHT allo act = human CHT allosteric activation; Q9GZV3; CHT-expressing cells, membrane potential dye, choline EC20; active compounds read high; LV-AA mutant CHT in HEK293 cells; B-score at 10 µM; hit rate 0.49% among 310,000;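 active = initial fluorescence not abnormally high and integrated response B-score, plate-corrected, over 3 SD above library mean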
Target sequence (Q9GZV3 whole entry, looked up): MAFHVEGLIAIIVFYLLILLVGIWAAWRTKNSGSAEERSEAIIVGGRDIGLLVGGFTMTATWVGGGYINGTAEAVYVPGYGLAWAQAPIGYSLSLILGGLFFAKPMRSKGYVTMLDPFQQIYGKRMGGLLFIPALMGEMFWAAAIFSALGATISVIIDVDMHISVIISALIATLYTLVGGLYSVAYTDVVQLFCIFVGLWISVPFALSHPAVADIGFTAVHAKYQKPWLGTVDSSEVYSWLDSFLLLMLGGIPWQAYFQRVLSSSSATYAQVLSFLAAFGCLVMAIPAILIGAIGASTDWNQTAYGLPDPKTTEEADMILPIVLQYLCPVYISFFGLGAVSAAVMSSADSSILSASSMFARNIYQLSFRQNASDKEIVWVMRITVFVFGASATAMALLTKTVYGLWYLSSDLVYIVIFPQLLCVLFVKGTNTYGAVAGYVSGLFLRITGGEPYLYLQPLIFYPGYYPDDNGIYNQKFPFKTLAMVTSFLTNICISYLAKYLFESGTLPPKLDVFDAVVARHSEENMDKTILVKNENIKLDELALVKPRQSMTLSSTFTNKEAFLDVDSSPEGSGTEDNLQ
TMEM16A inh = blocks the mouse calcium-activated chloride channel TMEM16A. HEK293 TMEM16A/YFP iodide influx fluorescence, ionomycin. hit rate 1.2% among 310,000. normalized B-score (activity score, 25-100; higher = stronger inhibition) at 10 µM. AID 588511;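 active = ratio plate-corrected score three or more library SD toward inhibition, starting fluorescence score within five deviations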;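 note: score derived from kinetic fluorescence span divided by baseline fluorescence per well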
TMEM16A act = mouse TMEM16A channel activation, primary screen. B-score at 10 µM. AID 623877. HEK293 TMEM16A/YFP-H148Q/I152L, iodide quench fluorescence; active compounds read low. hit rate 0.3% among 340,000. Q8BHY3;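 active = fluorescence-ratio B-score plate-corrected deviation score at least 3 library SD below zero, with starting fluorescence score within 5 deviations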;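 note: channel opened by trigger with iodide after compound preincubation; score built on the fluorescence ratio of max minus min over baseline; more negative score means more quench and so TMEM16A activation or potentiation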
CHT block = human CHT choline transport inhibition | Q9GZV3 | CHT-expressing cells, membrane potential dye, choline response; active compounds read low | B-score at 10 µM | hit rate 0.86% among 310,000 | AID 488975;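 active = B-score over 3 SD under the library average, and starting fluorescence ratio not unusually high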;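 note: choline stimulus applied at its EC90 after an EC20 pre-addition; B-score computed on integrated fluorescence ratio after choline addition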
Hits are given with their value; i = inactive; nt = no result given. Most compounds without a hit are left out; they make up all but 2.3% or so of the library.

SMILES	CHT allo act	TMEM16A inh	TMEM16A act	CHT block
N#Cc1ccc(OCC(O)CN2CCN(c3ncc(C(F)(F)F)cc3Cl)CC2)cc1 (configuration not stated)	i	25	i	i
Cc1nc(NCc2ccccn2)c2c3c(sc2n1)CCCC3	i	i	i	i
CCOc1cc(C(=O)Nc2cnccn2)cc(OCC)c1OCC	i	i	i	i
COc1ccc(/C=C2/SC(=S)N(NS(=O)(=O)c3ccc(C)cc3)C2=O)cc1	i	i	i	-5.6
COc1ccc(/C=N/Nc2cc(N3CCCC3)nc(N3CCCC3)n2)cc1	i	i	-18.5	i
CCOC(=O)CSc1ccc2nnc(-c3cccs3)n2n1	i	i	i	i
O=C(Nc1ccccc1C(=O)N/N=C/c1ccco1)c1ccccc1Cl	i	100	i	i
CCS(=O)(=O)c1nc(S(=O)(=O)c2ccc(C)cc2)c(N2CCC(C)CC2)s1	i	i	i	i
Cc1ccc(O)c(C2=NNC(O)(C(F)(F)F)C2)c1 (configuration not stated)	i	25	i	i
COc1cccc(-c2nc(C=O)cs2)c1	i	i	i	-4.99
COc1cccc(CN(C)C(=O)CN2C(=O)NC(c3ccccc3)(c3ccccc3)C2=O)c1	nt	nt	-48	nt
O=C1CCC(=O)N1c1nc2nc(-c3ccccc3)cc(=O)n2[nH]1	i	i	-23.5	i
O=C(C1CCCN(c2ncnc3c2nc2n3CCCCC2)C1)N1CCCCC1 (configuration not stated)	i	i	i	i
O=C1ON=C(c2ccccc2)/C1=C/c1ccc(-c2ccccc2[N+](=O)[O-])o1	i	25	-6.23	i
Cc1cc(NC(=O)COC(=O)C2CCN(S(=O)(=O)c3cccc(Cl)c3Cl)CC2)no1	i	100	i	i
Cc1cc(OCCCCN2C(=O)NC(C)(C)C2=O)ccc1[N+](=O)[O-]	i	25	i	i
CCn1c(C)nc2cc(C(=O)NNC(=O)[C@@H](NC(=O)c3cc(OC)cc(OC)c3)C(C)C)ccc21	nt	nt	i	nt
O=C(NC1CCC1)C1CCC(=O)N(Cc2cccc(F)c2)C1 (configuration not stated)	i	i	-6.2	i
O=C(NC(Nc1ncc(S(=O)(=O)c2ccc([N+](=O)[O-])cc2)s1)(C(F)(F)F)C(F)(F)F)c1ccc(Cl)cc1	i	100	i	i
O=C(CSCCc1ccccn1)Nc1cccnc1Cl	i	25	i	i
Cc1cccc(OCC(=O)OCC(=O)Nc2sccc2C(N)=O)c1	nt	nt	i	nt
COC(=O)CSc1nc2sc3c(c2c(=O)n1C1CCCCC1)CCN(C)C3	8.8	i	nt	i
Cc1c(C(=O)N2CCCCC2C)sc2nc3n(c(=O)c12)CCC3 (configuration not stated)	i	i	i	i
CN(C)c1ncc(S(=O)(=O)c2ccc(Cl)cc2)c(-c2ccc(Cl)cc2Cl)n1	i	i	-7.69	i
CC1=NN(C(N)=S)C(=O)C1N=Nc1c(Cl)cc([N+](=O)[O-])cc1Cl (configuration not stated)	i	25	i	i
SMILES	CHT allo act	TMEM16A inh	TMEM16A act	CHT block
COc1ccc(C(=O)NCC(=O)OCc2nc(N)nc(Nc3ccccc3C)n2)cc1	nt	nt	i	nt
COc1ccc(C2NC(c3ccc(OC)cc3OC)C(C)C(=O)C2C)c(OC)c1 (configuration not stated)	i	i	-5.91	i
COc1ccc(OCc2cc(C(=O)NCC(C)Oc3cccnc3)no2)c(Cl)c1 (configuration not stated)	i	i	i	i
O=C1NC(=S)SC1=C1CCCCCC1	i	i	i	-6.03
Cc1cccc(NC(=O)C(=O)NCCc2c[nH]c3ccccc23)c1C	i	i	-5.6	i
Cc1ccc([N+](=O)[O-])c(OCCN2C(=O)NC(C)(C)C2=O)c1	i	i	i	i
CCCCCCCCCCCCCCCC(=O)Nc1ccn(C2OC(CO)C(O)C2O)c(=O)n1 (configuration not stated)	nt	nt	i	nt
CC1(C2CC2)NC(=O)N(CC(=O)N2CCN(S(=O)(=O)c3ccc(F)c(F)c3)CC2)C1=O (configuration not stated)	nt	nt	i	nt
CCC(=O)Nc1nc2ccc([N+](=O)[O-])cc2s1	i	i	i	i
COc1cccc(-c2ncc3ccccc3c2COC(=O)CCC(=O)O)c1	nt	nt	i	nt
COC(=O)C(Nc1ccccc1Cl)(c1cc(C)c(O)c(C)c1)C(F)(F)F (configuration not stated)	i	100	i	i
Clc1ccc(CSc2ncccn2)cc1	i	i	i	i
Cc1ccc(NC(=O)CN(C)C(=O)CSc2nc3ccccc3c(=O)n2Cc2ccco2)cc1	i	100	i	i
CCOC(=O)c1c(C)c(C)n(Cc2cccc(OC)c2OC)c1C	i	i	i	i
CC1Sc2ccc(S(=O)(=O)N3CCC(C(=O)Nc4cccc(Cl)c4)CC3)cc2NC1=O (configuration not stated)	i	25	i	i
O=C(CCN1CCN(c2ccccc2)CC1)NNC(=O)Cc1ccc(Br)cc1	nt	nt	i	nt
O=C(C[n+]1ccccc1)c1ccc(Cl)cc1	i	i	i	i
CCc1ccc(/C=C2\SC(=S)N(CCCC(=O)Nc3ccccc3C(=O)O)C2=O)cc1	i	100	i	i
O=S(=O)(Nc1cc(S(=O)(=O)N2CCOCC2)ccc1O)c1ccc2c(c1)OCCCO2	nt	nt	-22	nt
CCOC(=O)N1CCC(NC(=O)C2CCCN(Cc3nc(-c4ccc(CC)cc4)oc3C)C2)CC1 (configuration not stated)	i	25	i	i
COc1ccc(C)cc1-n1nnnc1SCc1csc(C)n1	i	i	i	i
O=C(c1ccc(CS(=O)(=O)c2ccc(Br)cc2)o1)N1CCN(c2ccccn2)CC1	i	i	-7.84	i
CCOC(=O)c1sc2nc(C)nc(SC(C)C(=O)N(C)c3ccccc3)c2c1C (configuration not stated)	nt	nt	i	nt
Cc1ccnc2nc(C(=O)OCC(=O)Nc3ccccc3C(C)(C)C)nn12	i	i	i	i
CCOc1ccc(CCNC(=O)CSc2nn(-c3ccc(C)c(Cl)c3)c(=S)s2)cc1OCC	i	i	-6	i
SMILES	CHT allo act	TMEM16A inh	TMEM16A act	CHT block
Cc1nn(CCc2nn[nH]n2)c2nc(-c3ccc(Br)cc3)cc(C(F)(F)F)c12	i	100	i	i
Cc1ccc(-c2csc(NCCn3c(C)nc4cc(C(F)(F)F)ccc43)n2)cc1	nt	nt	i	nt
Cc1cc(OCCn2nc(C(=O)O)c3ccccc3c2=O)ccc1C(C)C	nt	nt	i	nt
Nc1c(SCCC(=O)O)ccc2c1C(=O)c1ccccc1C2=O	i	i	-5.3	i
CN(C)C(CNC(=O)c1cc(-c2ccco2)nc2ccccc12)c1ccccc1 (configuration not stated)	nt	nt	i	nt
Cc1ccc(-c2nnc(SCCC(=O)N3CCOCC3)o2)cc1	i	i	-38.8	i
COc1ccc(-c2csc(NC(=O)CC(NC(C)=O)c3ccccc3)n2)cc1OC (configuration not stated)	i	i	i	i
Cc1cccc(C(=O)NC(=S)NNC(=O)c2ccc(Cl)cc2)c1	i	25	i	i
COc1ccc(N2CCN(c3ncccc3C#N)CC2)cc1	i	i	i	i
O=C(NCc1ccco1)C1CCN(C(=O)c2cc3sccc3n2Cc2ccc(Cl)cc2)CC1	i	100	i	i
